This is an account of results in PubChem BioAssay AID624297 (National Center for Advancing Translational Sciences (NCATS), 2012).

Each structure is given as a SMILES string. Out of some 340,000 compounds screened, about 6,200 (1.8%) were called active. A call without a number means that no potency is given here. Not shown: some 10% with an inconclusive outcome. Calls follow the shape of the dose curve; as a rule, active = well fitted activation curve with a large enough effect; inconclusive = small, poorly fitted or top-dose-only effect; inactive = no such curve, though single readings can be large or run the other way. Only a selection was taken, and actives are over-represented in it overall.
Potency is read from the fitted curve at half-maximal effect.

The nature of this assay: A quantitative high throughput screen for small molecules that induce DNA re-replication in SW480 colon adenocarcinoma cells. Also: nearly all actives have a fitted effect of over 55% in size. The settings on record: Hoechst DNA content imaging, 48 h; series mostly up to 46.1 µM. A digest of the protocol:
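Compounds, transferred as 23 nL by pin tool, were incubated with cells for 48 hr; DNA content per nucleus was then quantified by Hoechst staining and fluorescence plate imaging.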
Consider `CCC(=O)Nc1ccc(C(=O)N2CCN(C(=O)c3ccco3)CC2)cc1`, for which the Potency result is “inactive”.

For the compound `Cc1nc(SCc2ccc(F)cc2)c([N+](=O)[O-])[nH]1`, the Potency entry was “inactive”.

On to `CC1CCCCC1NC(=O)/C(C#N)=C/C=C/c1ccccc1[N+](=O)[O-]` (stereo not given), for which the Potency is 6.51 µM (active).

As for `CC(=O)Nc1ccc(NC(=O)c2sc3nc4c(c(-c5ccc(C)cc5)c3c2N)CCC4)cc1`, the Potency was 20.6 µM (active).

Take `C=CCN(CC=C)S(=O)(=O)c1ccc(C(=O)Nc2nc3c(s2)CCc2ccccc2-3)cc1`: the Potency was 14.6 µM (active).

With `Cc1ccc(C)c(S(=O)(=O)N(C)c2ccc(OC(=O)C3CCN(C(=O)c4ccc(F)cc4)CC3)cc2)c1`, the Potency entry is “inactive”.

Take `COc1ccc(CCNC(=O)COC(=O)Cc2ccccc2F)cc1`: the Potency entry is “inactive”.

Consider `O=C(Nc1ccccc1Cl)Nc1cccc2cccnc12`, for which the Potency result was “inactive”.

Take `COc1cccc2c1C(=O)c1c(O)c3c(c(O)c1C2=O)CC(O)(C(C)=NNC(=O)c1ccc(Cl)c(Cl)c1)CC3OC1CC(N)C(O)C(C)O1` (stereo not given): the Potency result was “inactive”.

Consider `COC(=O)C1CC2=C(CC(C)(C)CC2=O)N(c2ccccc2)C1=O` (stereo not given), for which the Potency result is “inactive”.

As to `CC1CCCCC1NC(=O)Cn1cnc2c1c(=O)n(C)c(=O)n2C` (stereo not given), the Potency result was “inactive”.

`COc1ccc(C(=O)N/N=C2\CCS(=O)(=O)c3ccc(F)cc32)cc1OC`: the Potency was 10.3 µM (active).

For `O=S(=O)(NCc1ccc(Cl)cc1Cl)c1cccs1`, the Potency result was “inactive”.

On to `CN1CCOC1c1ccc(C2OCCN2C)cc1` (stereo not given), for which the Potency result is “inactive”.

On to `COc1ccccc1NC(=O)C1CCCN1S(=O)(=O)c1ccc(Cl)cc1` (stereo not given), for which the Potency result was “inactive”.

Regarding `Cc1noc(C)c1NC(=O)Nc1ccc2c(c1)C(=O)N([C@H](C)CO)C[C@H](C)[C@@H](CN(C)C(=O)Nc1ccccc1)O2`, the Potency result is “inactive”.

`O=C1c2cccc3c([N+](=O)[O-])ccc(c23)C(=O)N1CC1CCCO1` (stereo not given): the Potency was 5.8 µM (active).

On to `Cn1cncc1C#Cc1c(-c2ccsc2)sc2ccccc12`, for which the Potency entry is “inactive”.

Regarding `CCOc1ccc(C2C(C(=O)NC)=C(C)Nc3nc4ccccc4n32)cc1OC` (stereo not given), the Potency entry was “inactive”.

For the compound `O=c1[nH]c2c(c(=O)n1-c1ccccc1)CCO2`, the Potency entry was “inactive”.

With `O=C(COC(=O)C1CCCO1)Nc1nc(-c2ccc(F)cc2)cs1` (stereo not given), the Potency result was “inactive”.

Regarding `CC(C)(C)n1cnnc1Sc1ccc([N+](=O)[O-])cn1`, the Potency was 18.4 µM (active).

On to `Cc1ccc(C(=O)O)c(NC=O)c1OCc1ccccc1`, for which the Potency result was “inactive”.

Turning to `Cc1ccc(-c2nn(-c3ccc(F)cc3)cc2C(=O)NCC(c2cccs2)N2CCOCC2)cc1` (stereo not given), the Potency is 23.1 µM (active).

Take `O=C1NC[C@@H](c2ccccc2)OC(=O)[C@H](Cc2ccc(F)cc2)CC/C=C/C[C@H]1CC(=O)N(CCO)Cc1ccccc1`: the Potency result is “inactive”.

As for `COc1cc2[nH]c(=O)n(Cc3ccc(C(=O)NC4CCN(Cc5ccccc5)CC4)cc3)c(=O)c2cc1OC`, the Potency entry was “inactive”.

For `Cc1cc(Oc2ccc(Cl)cc2)nc(SCC(=O)c2ccccc2)n1`, the Potency entry is “inactive”.

Regarding `CCCCOc1ccc(C(=O)NN2CCN(C)CC2)cc1`, the Potency entry was “inactive”.

On to `CC(CN1CCOCC1)c1ccccc1` (stereo not given), for which the Potency result was “inactive”.

Consider `Cc1ccc(N(C(=O)c2snc(C(N)=O)c2N)C(C(=O)NCC2CCCO2)c2c[nH]c3ccccc23)cc1` (stereo not given), for which the Potency entry was “inactive”.

Turning to `Cc1cc(C(=O)Nc2c(C)n(C)n(-c3ccccc3)c2=O)cs1`, the Potency result was “inactive”.

For `COc1ccc(/C=C/C(=O)Nc2cccnc2)cc1OC`, the Potency entry is “inactive”.

Regarding `COc1ccc(C(=O)NCC(=O)N/N=C/c2cccnc2)cc1`, the Potency result was “inactive”.

As for `CCCN(C(=O)CSc1nnc(N)s1)c1c(N)n(Cc2ccccc2)c(=O)[nH]c1=O`, the Potency entry was “inactive”.

`Cc1ccc(COC(=O)CN2C(=O)NC3(CCCC3)C2=O)cc1`: the Potency result was “inactive”.

As for `C=CCCC(=O)N1C[C@H]2CON(C)[C@H]2C[C@H]1c1cccc(Nc2ccccc2)c1`, the re-replication activation is -6.4% [at 9.22 µM] (inactive).

On to `COc1ccc(C(=O)Nc2ncc3c(n2)-c2ccccc2CC3)cc1`, for which the Potency result was “inactive”.

Consider `CNC(=S)NNC(=O)c1sccc1OCc1ccccc1`, for which the Potency entry was “inactive”.

Regarding `Oc1ccc(N=Cc2sc3ccccc3c2Cl)cc1`, the Potency was 9.2 µM (active).

Turning to `Nc1nc(-c2ccccc2)cc(-c2ccccc2)n1`, the Potency entry is “inactive”.

In the case of `O=[N+]([O-])c1cc(Br)c(O)c(/C=N/Nc2nc3ccccc3s2)c1`, the Potency was 3.26 µM (active).

With `COc1ccc(CNC(=O)CN2C(=O)c3ccccc3S2(=O)=O)cc1`, the Potency entry was “inactive”.

`CN(CCc1ccccc1)C(=O)c1cccc(NC(=O)Cc2ccc([N+](=O)[O-])cc2)c1`: the Potency entry was “inactive”.

`CCN(C(=O)COC(=O)c1ccccc1O)c1cccc2ccccc12`: the Potency result was “inactive”.

Consider `O=C1NC(=O)C(CCc2ccccc2)(c2ccccc2)N1` (stereo not given), for which the Potency entry is “inactive”.

For the compound `Fc1ccc(N2N=C(c3cccs3)CC2c2ccco2)c(F)c1` (stereo not given), the Potency is 23.1 µM (active).

Regarding `CCOC(=O)C1=CN(Cc2ccc(Br)cc2)S(=O)(=O)N(C)C1C` (stereo not given), the Potency result was “inactive”.

Take `O=C(CSc1cccc[n+]1[O-])c1ccc(Cl)cc1`: the Potency result was “inactive”.

With `COc1cc(OC)cc(-c2c(C#Cc3ccsc3)c3cc(-c4ccc(OC)cc4F)ccc3n2C)c1`, the Potency result was “inactive”.

`COc1ccccc1NC1=NC(c2ccc(Cl)cc2)N=C(N)N1` (stereo not given): the Potency was 20.6 µM (active).

With `Cc1cc(C(=O)N/N=C/c2ccccn2)c2ccccc2n1`, the Potency result was “inactive”.

Take `CN(C(=O)c1cccc(NC(=O)Cc2ccc(NC(=O)C3CCCN(C(=O)C4CC4)C3)cc2)c1)C1CC1` (stereo not given): the Potency result was “inactive”.

As for `Cc1ccc(S(=O)(=O)N(CC(=O)Nc2cccc([N+](=O)[O-])c2)Cc2ccc(Cl)cc2)cc1`, the Potency was 8.2 µM (active).

As to `Oc1ccccc1N1CCN(c2ncnc3sc(-c4ccccc4)cc23)CC1`, the Potency entry was “inactive”.

On to `COc1ccc(C)cc1NC(=O)CN1c2cccc3cccc(c23)S1(=O)=O`, for which the Potency entry is “inactive”.

As to `CCCOc1ccc(C(=O)C(CCC(CNCC)C(=O)c2ccc(OCCC)cc2)CNCC)cc1` (stereo not given), the Potency was 9.2 µM (active).

Regarding `COc1ccc(/C=N/NC(=O)c2cc(-c3cccc(C)c3)nc3ccccc23)cc1O`, the Potency entry was “inactive”.

For `CCOC(=O)c1ccc(N/C(=N/S(=O)(=O)c2ccccc2)c2ccccc2)cc1`, the Potency is 20.6 µM (active).

Turning to `CC(C)Cn1c(N)c(C(=O)NCc2cccs2)c2nc3ccccc3nc21`, the Potency is 5.17 µM (active).

`Cc1ccc(C(=O)N/N=C/c2cccc3ccccc23)cn1`: the Potency entry is “inactive”.

With `CC(=O)Nc1ccc(Nc2cc(C)nc(Nc3ccc(NC(C)=O)cc3)n2)cc1`, the Potency result is “inactive”.

Turning to `COc1ccc(OC)c(NC(=O)COC(=O)Cc2ccsc2)c1`, the Potency result is “inactive”.

Take `O=C(/C=C/c1ccc([N+](=O)[O-])o1)NNC(=O)c1ccc(F)cc1`: the Potency is 3.66 µM (active).

Turning to `O=C(NN=Cc1ccc([N+](=O)[O-])cc1)C1CC1`, the Potency entry is “inactive”.

Take `Cc1noc(C)c1S(=O)(=O)N(C)C[C@H]1Oc2ccc(NC(=O)C3CC3)cc2C(=O)N([C@H](C)CO)C[C@@H]1C`: the Potency result is “inactive”.

As to `CCN(CC)C(=O)[C@H]1CC(CC(=O)NCc2ccco2)C(=O)N2CCc3c([nH]c4ccccc34)[C@]12C` (stereo not given in full), the Potency result is “inactive”.

Turning to `COc1ccc(COC(=O)NC(C(=O)O)c2ccccc2)cc1` (stereo not given), the Potency entry is “inactive”.

As for `O=C1NCC(=O)N(Cc2ccccc2)/C1=C/c1ccccc1`, the Potency result is “inactive”.

As for `CCN1CCN(CCNC(=O)c2ccc(/C=C3/Sc4ccccc4N(Cc4cccc(C)c4)C3=O)cc2)CC1`, the Potency was 20.6 µM (active).

Regarding `O=C(NCc1cccs1)c1cc(-c2ccccn2)nc2ccc(Br)cc12`, the Potency entry was “inactive”.

Turning to `CCC(CO)Oc1cc(NC(=O)c2cccc(F)c2)c2ncn(C(C)C)c2c1` (stereo not given), the Potency entry was “inactive”.

`Cc1ccc(S(=O)(=O)N(C)C2(C)CCS(=O)(=O)C2)cc1` (stereo not given): the Potency entry was “inactive”.

Turning to `NC(=O)C1(Nc2ccc([N+](=O)[O-])cc2)CCCC1`, the Potency result was “inactive”.

As for `C=CCn1c(C)cc(C2=NNC(=NCC)SC2)c1C`, the Potency entry was “inactive”.

As for `Cc1ccc(CNC(=O)CCNC(=O)Cn2ccc3ccccc3c2=O)cc1`, the Potency result was “inactive”.

Take `COc1ccc(CNc2nc(NCc3ccc(OC)cc3)c3ncn(C4CCCC4)c3n2)cc1`: the Potency was 4.61 µM (active).

With `CSCCC(NS(=O)(=O)c1ccc(C)cc1)C(=O)N(C)CC(=O)Nc1ccccc1Br` (stereo not given), the Potency entry is “inactive”.

As for `CCc1nnc(NC(=O)c2sc3nc(C)cc(COC)c3c2N)s1`, the Potency entry is “inactive”.

For `COc1cc(/C=N/NC(=O)CNC(=O)c2ccncc2)ccc1OC(C)=O`, the Potency entry was “inactive”.

As to `CC(=NNC(=O)c1ccncc1)c1ccc(Cl)c(Cl)c1`, the Potency result was “inactive”.

Consider `CC1(C)Cc2c(C#N)c(SCc3nc4ccccc4[nH]3)nc(N3CCOCC3)c2CO1`, for which the Potency is 12.6 µM (active).

In the case of `Cc1nn(-c2ccc(F)cc2)c(Cl)c1/C=C(/CCC(=O)O)c1nc2ccccc2s1`, the Potency entry is “inactive”.

As to `Cc1ccc2[nH]c(=O)c(CC(=O)O)c(-c3ccccc3)c2c1`, the Potency entry is “inactive”.

On to `Cc1nc2ccccc2c(C(=O)O)c1-c1ccccn1`, for which the Potency result was “inactive”.

Take `O=C(N/N=C/c1cccc(O)c1)c1cc2c(ccc3ccccc32)o1`: the Potency result was “inactive”.

Turning to `Cn1c(NC(=O)c2ccccc2)nc2ccccc21`, the Potency result was “inactive”.

Turning to `CC[C@]1(C(=O)OC)[C@H]2C(=O)N(Cc3ccccc3)C(=O)[C@H]2[C@H]2CN=C(SCc3ccc(C#N)cc3)N21`, the re-replication activation is -4.58% [at 9.22 µM] (inactive).

`Cc1cc(C)c([N+](=O)[O-])cc1-c1ccc(/C=N/NC(=O)c2nonc2N)o1`: the Potency result was “inactive”.

As to `c1ccc(CNc2ncnc3[nH]ncc23)cc1`, the Potency entry was “inactive”.

For the compound `Cn1cnnc1SCc1nnc(-c2ccccc2Br)o1`, the Potency entry is “inactive”.

For the compound `COc1cccc(/C=N/NC(=O)CNC(=O)c2ccc(S(=O)(=O)N3CCOCC3)cc2)c1OC`, the Potency result is “inactive”.

In the case of `COc1cc(OC)c(/C=N/NC(=O)c2ccc([N+](=O)[O-])cc2)cc1Br`, the Potency entry was “inactive”.

Regarding `Cc1cccn2c(=O)c3cc(C#N)c(=O)n(CCCN4CCOCC4)c3nc12`, the Potency result was “inactive”.

As for `Cc1csc(NC(=O)c2ccc(C)s2)n1`, the Potency result is “inactive”.

Take `Cc1ccc2nc(-c3cccnc3)c(NC3CCCC3)n2c1`: the Potency result was “inactive”.
